KDM5B inhibitor: Primary screen for KDM5B Histone Demethylases FDH-coupled qHTS; Lysine-specific demethylase 5B (Homo sapiens), Q9UGL1; KDM5B demethylase, FDH-coupled NADH fluorescence (FDH is formaldehyde dehydrogenase); 220,000 compounds, 2.6% hits; Potency, µM (doses to about 57.7 µM), most hits filed as inhibitors; active = well fitted inhibition curve with a large enough effect; also: 0% is about no effect; nearly all actives have a fitted effect of over 70% in size
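Measured: NADH fluorescence change, 30 min, RT. System: KDM5BΔAP 200 nM final, H3K4me3 peptide, α-KG, Fe(II), ascorbate, NAD⁺ plus FDH, pH 7.5 HEPES. Compounds: titrated, 10 min pre-incubation with enzyme.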
Numbers without * were called inactive; i = inactive; + = active, no number. The full list was thinned out, with hits kept by preference. Potency is read from the fitted curve at half-maximal effect.

SMILES	KDM5B inhibitor
CC(C)(C)c1cc(NC(=O)Nc2ccc(Cl)c(Cl)c2)no1	i
Cn1cccc1CN1CCC(N2CCOC2=O)CC1	89µM*
O=C(NCCc1ccccn1)c1ccc(Cl)cc1	i
O=C(O)CCC(=O)N1Cc2ccccc2CC2(CCCCN2CCc2ccccc2)C1 (centres undefined)	+
Cc1nc2cc(-c3ccccc3)nn2c(C)c1CCC(=O)NCCc1ccccc1	i
N#Cc1ccc(N2CCC(C(=O)Nc3nc(C4CC4)cs3)CC2)nc1	i
CC1(C(=O)NCc2cccnc2)CCc2cnc(Nc3ccccc3)nc21 (centres undefined)	i
Cc1ccsc1-c1[nH]nc2ncc(-c3ccc(CO)cc3)nc12	i
Cc1cn2nc(C(=O)N3CCN(C(=O)c4ccco4)CC3)cc2c(N2CCCC2)n1	32µM*
COc1ccc(CC(=O)N2CC(c3nnc(C(C)C)o3)C3(CCOCC3)C2)cc1Cl (centres undefined)	i
O=C(Cn1ccn2nc3c(c2c1=O)CCCC3)NCc1cccs1	20µM*
COc1ccc(C2Cn3nnc(-c4noc(-c5cc(F)ccc5F)n4)c3CO2)cc1 (centres undefined)	18µM*
Cc1ccsc1C(=O)N1CCC2(CC1)CC(N(Cc1ccccc1)C1CC1)CCO2 (centres undefined)	i
Cc1cc(C)c(C(=O)COC(=O)/C=C/c2cccs2)cc1C	i
Cc1nc2ncnn2c(C)c1CCC(=O)NCc1cc2n(n1)CCCNC2	i
O=C(CCC(=O)c1ccc(F)cc1)OCc1cccc([N+](=O)[O-])c1	i
Cc1ccc(C)c(NC(=O)CCc2ncc(-c3c(F)cccc3F)o2)c1	i
O=S1(=O)NCC2(CCCN(CCc3ccccc3)C2)Oc2ncccc21 (centres undefined)	i
CC(C)c1ccc(-n2nnnc2C2(Nc3ccccc3)CCCC2)cc1	i
CCOc1cc2c(cn1)NCCN(Cc1ccccc1O)C2	35µM*
c1ccc(-c2noc(-c3ccn4c(CN5CCc6ccccc6C5)nnc4c3)n2)cc1	32µM*
CCOc1ccc(-n2ccnc(NCc3ccccc3)c2=O)cc1	i
N#Cc1ccc(O[C@@H]2CCOC[C@H]2NC(=O)CCN2CCCC2=O)cc1	i
COCCC(=O)N[C@@H]1CN(c2ccncn2)C[C@H]1CN(C)C	i
COc1ncccc1-c1cnc2n[nH]c(-c3ccccc3)c2n1	35µM*
SMILES	KDM5B inhibitor
COc1ccc2nc(NS(=O)(=O)c3ccc(Cl)cc3)c(Nc3cc(C)ccc3OC)nc2c1	i
CC(NC(=O)C1CCC1)C(=O)N1CCN(c2ccccn2)CC1 (centres undefined)	22µM*
COCCOc1ccc2c(n1)CCN(C(=O)C1(c3ccc(OC)cc3)CC1)C2	i
CCN1C(=O)Cc2cc(C(=O)NCc3ccc(F)cc3Cl)ccc21	i
O=c1cc(-c2ccccn2)oc2c(NC3CCOCC3)nccc12	32µM*
Cc1cc(C)n(CC(=O)N2CCC(c3nc(CCOc4ccc(F)cc4)no3)C2)n1 (centres undefined)	i
Cc1ccc(-c2cc(C(=O)N3CCC(c4nc(C5CCOCC5)no4)C3)c3ccccc3n2)cc1C (centres undefined)	25µM*
O=C(Cc1cccc(Cl)c1)N1CCC(n2cc(-c3nc(-c4ccccc4)no3)nn2)CC1	i
CCCNC(=O)N1CCC(Cc2nc(-c3ccccc3)n[nH]2)C1 (centres undefined)	i
O=C(c1cc2occc2n1Cc1ccccc1F)N1CCSCC1	i
NC(=O)C(Sc1cc(Cl)ccc1Cl)c1ccccc1 (centres undefined)	i
CC1=CCC2C(C)(CC[C@H](O)C2(C)C)C1COc1ccc2ccc(=O)oc2c1 (some centres undefined)	i
Cc1cccc(C(=O)NC(Nc2ccc3ccccc3c2)C(Cl)(Cl)Cl)c1 (centres undefined)	i
COc1cc(OC)cc(C(=O)N2CCCC3(C2)NC(=O)N(Cc2ccc(C)cc2)C3=O)c1 (centres undefined)	i
Cc1ccccc1-c1[nH]nc2ncc(-c3ccccc3F)nc12	35µM*
O=C(CCc1conc1-c1ccc(F)cc1)NCc1cccc(Br)c1	i
CCCN(Cc1nnc(-c2ccccc2Cl)o1)C(=O)c1cccc(S(=O)(=O)N(C)C)c1	i
Cc1oc(-c2ccccc2)nc1CC(=O)Nc1ccc(Br)cc1F	i
Cc1cnc(C(=O)NC2C[C@H]3CC[C@@H](C2)N3C(=O)c2ccc(OC(C)C)cc2)cn1 (some centres undefined)	i
CNCCN1C(=O)CC[C@H]2CN(c3nc4cc(C)ccc4o3)CC[C@H]21	i
COc1ccc(C(C)NC(=O)c2c(C)noc2C)cc1OC (centres undefined)	i
COCC1CN(C(C)=O)CC12CCN(Cc1sccc1C)CC2 (centres undefined)	i
COc1ccc(NC(=O)NC[C@@H]2C=C(C)[C@H](CC(=O)NCCN(C)C)C[C@H]2C(C)C)cc1	i
O=c1ncn(Cc2ccccc2)c2ccc(-c3ccc(F)cc3)nc12	35µM*
CCn1cc(S(=O)(=O)N2CCCC(C(=O)NCc3nn(CC)cc3Cl)C2)c(C)n1 (centres undefined)	i
SMILES	KDM5B inhibitor
CN(C)C[C@@H]1CN(c2ncccn2)C[C@H]1NC(=O)CCCc1ccccc1	32µM*
CCn1cc(CN2CCC(N3C(=O)C4(CCCC4)C3c3ccccc3)CC2)cn1 (centres undefined)	i
Cc1ccc(-c2noc(-c3nc(Cc4ccccc4)no3)n2)cc1	i
Cc1cc(C)n(-c2nc3c(c(=O)n(CC(N)=O)c(=O)n3C)n2CCCc2ccccc2)n1	i
CCCN(Cc1ccccc1)C(=O)NCCC(=O)OCC	i
O/N=C(\c1ccc(Cl)cc1)c1ccco1	i
COc1ccc(C(=O)N[C@@H]2C=C[C@@H](c3c(C)nn(-c4ccc(C(F)(F)F)cc4)c3C)C2)cc1	i
COc1ccc(-c2noc([C@@H]3CCCN3C(=O)c3ccncc3)n2)cc1OC	i
O=C(Cn1nc2c(cc1=O)CCCC2)NCCc1nc2ccccc2[nH]1	i
CC(=O)N1CCC(NC[C@@H]2C=C(C)[C@H](Cc3nc4ccccc4[nH]3)C[C@H]2C(C)C)CC1	i
NC(N)=NC(N)=Nc1ccccc1Br	i
COCC1CN(C(C)=O)CC12CCN(Cc1ccc(OC)c(C)c1)CC2 (centres undefined)	i
CCOC(=O)c1c(NC(=O)CN2CCc3ccccc32)sc(C)c1CC	i
CC1CCCN(CCCNC(=O)CN2C(=O)CCn3nc(-c4cn(C)c5ccccc45)cc32)C1 (centres undefined)	i
CC1(COc2ccc3[nH]ccc3c2)COc2ccc(C(=O)N3CCOCC3)cc2N1 (centres undefined)	i
CCC(=O)N1Cc2ccccc2CC2(CCCN(CC3CCNCC3)C2)C1 (centres undefined)	i
Cc1ccc(C2CCCN2C(=O)Nc2ccc(F)c(Cl)c2)cc1 (centres undefined)	i
CCc1ccc(NC(=O)C2CCn3c(C(=O)c4ccccc4)ccc32)cc1 (centres undefined)	i
Cn1cc(C(C(=O)O)N2CCN(C(c3ccccc3)c3ccccc3)CC2)c2cc(C(=O)O)ccc21 (centres undefined)	i
N#C/C(=C/c1ccc(-c2ccc(F)cc2)o1)c1nc2ccccc2[nH]1	i
c1ccc2oc(-c3ccnc4ncnn34)cc2c1	i
CCOc1ccc(-c2noc(-c3ncn4c3COC(c3ccc(F)cc3)C4)n2)cc1 (centres undefined)	i
O=C(NCCc1ccc(C(F)(F)F)cc1)c1cccc2ncccc12	i
CN(C)CCOc1ccc(C(=O)/C=C/c2ccc(C(=O)O)cc2)cc1	i
CCc1noc(-c2nc(-c3ccc4c(c3)OCO4)no2)n1	i
CN1CCN(C(=O)c2cccc3c2NCCC3)CC12CCNC(=O)CC2 (centres undefined)	25µM*
Cc1cc(C(=O)NCc2ccncc2)sc1C	i
O=C1Nc2ccc(-c3ccccc3F)cc2C(=O)N2CCN(C(=O)c3ccccc3)C[C@H]12	40µM*
Cc1cccn2cc(CSc3nnc4c(Cl)cc(C(F)(F)F)cn34)nc12	i

Screening data from PubChem BioAssay.
